High-throughput results (PubChem)
Hits are enriched below; roughly 3.4% of the tested compounds scored in any of these assays.
PKM2 act – activators of human pyruvate kinase M2 | P14618 | purified PKM2, Kinase-Glo ATP luminescence, activation; response scale: 0% is enzyme alone, no compound | Potency, µM (titrated, usually from 57.5 µM), inactives show at the top dose activation, usual class: activators | 260,000 tested, 0.34% active | AID 1631; note: potency is the fitted concentration of half-maximal effect; % is set by controls: 0 for no effect and ±100 for the full control effect; nearly all actives have a fitted effect of over 55% in size
Target sequence (P14618 whole entry, looked up): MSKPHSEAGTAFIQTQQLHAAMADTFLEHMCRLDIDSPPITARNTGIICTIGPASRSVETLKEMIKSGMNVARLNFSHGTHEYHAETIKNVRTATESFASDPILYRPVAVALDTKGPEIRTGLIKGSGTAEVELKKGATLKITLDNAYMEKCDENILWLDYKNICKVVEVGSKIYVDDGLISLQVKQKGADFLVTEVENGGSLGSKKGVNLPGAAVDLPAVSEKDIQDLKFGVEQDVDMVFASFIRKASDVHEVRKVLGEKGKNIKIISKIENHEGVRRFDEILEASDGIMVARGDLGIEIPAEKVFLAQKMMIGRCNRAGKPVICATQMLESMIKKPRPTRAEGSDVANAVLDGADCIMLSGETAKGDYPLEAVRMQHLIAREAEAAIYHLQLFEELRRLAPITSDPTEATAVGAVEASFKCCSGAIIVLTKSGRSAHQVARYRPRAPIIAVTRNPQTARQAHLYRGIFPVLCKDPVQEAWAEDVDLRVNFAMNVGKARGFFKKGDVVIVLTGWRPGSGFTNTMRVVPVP
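Purified hPK-M2 (>95%) run at intermediate activity with 0.1 mM ADP and 0.5 mM PEP in 50 mM imidazole pH 7.2, KCl, MgCl2; 1 h room temperature. ATP formed read by Kinase-Glo luminescence; normalized to uninhibited and no-enzyme controls.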
KAT2A inh – GCN5L2 (KAT2A) acetyltransferase inhibition | GCN5L2 HAT assay, ThioGlo1 CoA-SH fluorescence | Potency, µM (series often up to 58.9 µM), for the others: at the top dose activity change, negative = inhibition, most hits filed as inhibitors | 390,000 tested, 0.21% active; note: potency is the fitted concentration of half-maximal effect; % is set by controls: 0 for no effect and ±100 for the full control effect
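Free CoA generated was detected with ThioGlo1 (50uM) fluorescence at Ex340nm/Em540nm, read immediately and after 20 min at room temperature. Enzyme, 20 nM in HEPES pH 7.5 buffer, saw compounds 15 min before adding 75uM H3(1-25) peptide and 70uM acetyl-CoA.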
Mito fusion yeast – mitochondrial division inhibition or fusion activation | S. cerevisiae fusion-defective mutant growth rescue, CellTiterGlo 48 h | Potency, µM (titrated, usually from 46.1 µM), inactives show top-dose growth rescue (activation), most hits filed as activators | 320,000 tested, 0.23% active; note: potency is the fitted concentration of half-maximal effect; % of control where 0% means no effect; nearly all actives have a fitted effect of over 45% in size
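Temperature-sensitive fusion-defective S. cerevisiae (e.g. fzo1-1, mgm1-5) were grown with compound in YPEG medium (3% ethanol, 3% glycerol) for 48 hours at 37C. Growth rescue was measured as viability by CellTiterGlo luminescence after 10 minutes at ambient.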
VDR inhibitor – vitamin D3 receptor (human) inhibition; 400,000 tested, 0.93% active; VDR-SRC2-3 peptide fluorescence polarization, 2 h; Potency, µM, without a hit: max response, negative = inhibition, hits mostly inhibitors; note: potency is the fitted concentration of half-maximal effect; % is set by controls: 0 for no effect and ±100 for the full control effect
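After 23 nl compound addition and a short centrifugation, plates sat for 2 hours at ambient temperature; polarization of fluorescence then indicated loss of VDR binding to peptide SRC2-3.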
PLK1 PBD inh – blocks phosphopeptide binding to human PLK1 polo-box domain; Potency, µM, inactives show max response, negative = inhibition, most hits filed as inhibitors; P53350; AID 720504; Plk1 PBD binding of FITC phosphopeptide, fluorescence polarization; 360,000 tested, 2.8% active; note: potency is the fitted concentration of half-maximal effect; series mostly up to about 57 µM; % is set by controls: 0 for no effect and ±100 for the full control effect; nearly all actives have a fitted effect of over 65% in size
GLS inhibitor – glutaminase GLS (human) inhibition | GLS enzymatic activity, qHTS titration | AID 624170 | 410,000 tested, 0.21% active | Potency, µM (doses to about 45.5 µM), inactives show at the highest dose activity change, negative = inhibition, hits mostly inhibitors; note: potency is the fitted concentration of half-maximal effect; % is set by controls: 0 for no effect and ±100 for the full control effect
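Compounds were pin-transferred onto hKGA, after which L-glutamine (1 mM solution) and a detection mix of glutamate oxidase, HRP and Amplex Red were added. Initial and 30 min RT fluorescence reads were collected.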
HeLa tox – reduces HeLa cell viability in PKM2 activator counter-screen; HeLa viability, CellTiter-Glo ATP luminescence, 24 h; shares compounds with PKM2 act; activity change, negative = cytotoxicity, % at 57.5 µM; 230 tested, under 10 active; note: % of control where 0% means no effect
* hit, by the source's call; ? = inconclusive; nt = not tested or not shown; [ ] = dose if it differs, or a comment. Calls come from the whole dose curve; as a rule, active = well fitted curve in the direction sought with a large enough effect; inconclusive = small, poorly fitted or top-dose-only effect, or another doubt; inactive = no such curve, though single readings can be large; an effect the other way counts as inactive or inconclusive.

SMILES	PKM2 act	KAT2A inh	Mito fusion yeast	VDR inhibitor	PLK1 PBD inh	GLS inhibitor	HeLa tox
CCCCCn1ncc2c3sc(C)cc3n(C)c2c1=O	nt	nt	nt	nt	nt	nt	-14
Cn1c(CNC(=O)c2ccc3c(c2)OCO3)nnc1SCC(=O)Nc1ccc(F)cc1F	-11%	1%	-2%	-8%	-5%	-7%	nt
C[n+]1ccc(/C=C/c2ccc(Br)cc2)cc1	6%	-21%	-13%	-7%	-1%	-6%	nt
Cc1cc2c(s1)c1cnn(Cc3cccc(Cn4ncc5c6sc(C)cc6n(C)c5c4=O)c3F)c(=O)c1n2C	nt	nt	nt	nt	nt	nt	6
O=C(C1CCC1)N1CCc2cc(S(=O)(=O)Nc3ccc4c(c3)OCO4)ccc21	2.8µM*	-12%	2%	-7%	1%	0%	-27
Cc1cc2c(s1)c1cnn(Cc3c(F)cccc3F)c(=O)c1n2C	nt	nt	nt	nt	nt	nt	8
Cc1ccc(CNC(=O)c2c[nH]n3c(=O)c(Cc4ccc(F)cc4Cl)c(C)nc23)cc1	nt	35µM*	nt	-8%	nt	2%	nt
Cn1c(=O)[nH]c(=O)c2c1nc(SCC(=O)Nc1ccccc1)n2Cc1ccccc1	1.6µM*	-3%	0%	-13%	-7%	-1%	?
CC1(C)CCC[C@@](C)([C@H]2CC[C@]3(C)[C@@H]2[C@H](O)C[C@@H]2[C@@]4(C)CC[C@H](O)C(C)(C)[C@@H]4CC[C@]23C)O1	nt	-9%	nt	9%	nt	nt	nt
COc1cccc(-c2nn(C)c3sc(C(=O)NCc4ccc(C)o4)cc23)c1	2.5µM*	-12%	24%	?	?	11%	?
Cc1cccc(N2C(=O)CC(Sc3nc(-c4ccccc4)c4cc(Cl)ccc4n3)C2=O)c1 (stereo not given)	-2%	-15%	0%	-3%	-2%	5%	nt
O=C(COC(=O)c1cccnc1Cl)c1ccc(F)cc1	-5%	-4%	-1%	12%	-1%	1%	nt
CC(=O)c1cccc(NC(=S)Nc2cccc3ccccc23)c1	-1%	-4%	-7%	-4%	-18%	-6%	nt
C[C@H]1CN([C@@H](C)CO)S(=O)(=O)c2ccc(Br)cc2O[C@@H]1CN(C)S(=O)(=O)c1ccccc1F	nt	nt	nt	nt	-13%	4%	nt
O=[N+]([O-])c1ccc(NCCCNS(=O)(=O)c2ccccc2)c(Cl)c1	7.9µM*	-7%	23%	-7%	-9%	-7%	-28
Cc1cc(C)nc(NS(=O)(=O)c2ccc(NC(=O)c3ccc(O)cc3O)cc2)n1	-11%	-12%	1%	2%	0%	3%	nt
Oc1ccc(-c2nc(-c3ccc(O)c(O)c3)cs2)cc1	3.2µM*	-6%	-3%	-5%	-4%	?	-5
O=S(=O)(NC1CCN(S(=O)(=O)c2c(F)cccc2F)C1)c1ccc2c(c1)OCCO2 (stereo not given)	nt	1%	-8%	-1%	nt	-11%	?
C[N+](C)(CCCCCC[N+](C)(C)C1c2ccccc2-c2ccccc21)C1c2ccccc2-c2ccccc21	nt	nt	nt	nt	nt	-4%	nt
O=c1c(Cc2ccc(Cl)cc2)c(O)ccn1Cc1ccncc1	8.9µM*	1%	20%	-16%	1%	-7%	-3
Clc1ccc(-c2nn3c(-c4ccncc4)nnc3s2)c(Cl)c1	-6%	1%	3%	nt	nt	nt	nt
Cn1c(=O)c2ccccc2n(CC(=O)N2CCCc3ccccc32)c1=O	5%	-5%	3%	7%	-5%	1%	nt
CC(=O)N1CCN(S(=O)(=O)c2ccc3c(c2)OCCO3)CC1	nt	-4%	3%	7%	-10%	-3%	nt
Cc1ccccc1-c1cc(Nc2ccccc2)ncn1	nt	-10%	nt	?	nt	nt	nt
CCOC(=O)Cn1cc(/C=C/[N+](=O)[O-])c2ccccc21	24%	-3%	-7%	?	?	-2%	nt
SMILES	PKM2 act	KAT2A inh	Mito fusion yeast	VDR inhibitor	PLK1 PBD inh	GLS inhibitor	HeLa tox
C[C@@H]1CN(S(=O)(=O)c2ccc3c(c2)OCCO3)CCN1S(=O)(=O)c1c(F)cccc1F	nt	-16%	nt	-8%	nt	-2%	-2
Cc1ccccc1Oc1ccc2c(c1)[C@@H]1C[C@H](N(C)C(=S)Nc3ccc(F)cc3)[C@H]([C@H](C)O)C(=O)N1CC2	nt	nt	nt	nt	-19%	11%	nt
CCOc1ccccc1C(=O)N[C@H](C(=O)NCc1ccccc1)C(C)C	4%	-5%	11%	19%	-1%	4%	nt
O=C(CN1CCCCCC1)Nc1cc(C(F)(F)F)ccc1Cl	0%	-2%	2%	1%	-3%	-12%	nt
CC(O)c1nc2ccccc2n1Cc1nnc(-c2ccc(Cl)cc2)o1 (stereo not given)	7.9µM*	-1%	2%	-13%	1%	10%	0
Cc1cc2c(s1)c1c(n2C)C(=O)N(Cc2ccccc2F)C1	nt	-8%	15%	nt	nt	nt	13[23.3 µM]
O=C1CN(S(=O)(=O)c2c(F)cccc2F)CCN1S(=O)(=O)c1ccc2c(c1)OCCO2	nt	nt	nt	nt	nt	nt	0
Cc1cc2c(s1)c1cnn(Cc3ccccc3F)c(=O)c1n2C(C)C	nt	nt	nt	nt	nt	nt	-11
CCSc1ncc(/C=N/Nc2ccc(Cl)cc2)n1C	-5%	-10%	-24%	-9%	-8%	26%	nt
O=C(Nc1ccc(F)cc1F)c1cc(Cl)sc1Cl	nt	2%	-1%	-9%	-4%	1%	nt
O=C(NCc1ccc2c(c1)OCO2)c1ccc(NS(=O)(=O)c2ccc3c(c2)OCCO3)cc1	4.5µM*	-2%	-3%	18%	-2%	3%	1
Cc1cc2nc(-c3cccnc3SCC(=O)NCc3ccco3)[nH]c2cc1C	-43%	-12%	-12%	-8%	-12%	0%	nt
Cc1noc(C)c1-c1nc(NCc2cccnc2)c2ccccc2n1	nt	-8%	nt	?	nt	nt	nt
Cn1c(=O)c2[nH]c(=S)n(Cc3ccccc3)c2n(C)c1=O	nt	nt	nt	?	1%	-19%	nt
c1ccc2[nH]c(CSc3nnc(-c4ccncc4)o3)nc2c1	1.8µM*	-3%	-7%	2%	-9%	1%	-1
